Nrf2 block – Nrf2 qHTS screen for inhibitors | A549 ARE-Fluc reporter, luciferase luminescence, 18-24 h | Potency, µM (top dose mostly 46 µM), inactives show at the top dose activity change, negative = inhibition, hits mostly inhibitors | 360,000 compounds, 2.1% hits; note: % is set by controls: 0 for no effect and ±100 for the full control effect; nearly all actives have a fitted effect of over 60% in size
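Quantitative HTS in A549 cells stably bearing an antioxidant response element-firefly luciferase construct. Inhibition of Nrf2-driven transcription was scored by luminescence after 18-24 h of compound exposure at 37 °C.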
TrxR1 substrate – qHTS Assay for Substrates of Mammalian Selenoprotein Thioredoxin Reductase 1 (TrxR1): qHTS; Thioredoxin reductase 1, cytoplasmic (Rattus norvegicus), O89049; purified TrxR1 substrate turnover, NADPH consumption readout; Potency, µM (titrated, usually from 114 µM), for inactives: top-dose activity change, negative = substrate turnover; 390,000 compounds, 0.01% hits; AID 588456, 2011; note: % is set by controls: 0 for no effect and ±100 for the full control effect; nearly all actives have a fitted effect of over 50% in size
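Rat TrxR1, dispensed at 90 nM, was prereduced with 400 uM NADPH (final) for 5 min at ~22 deg C, then incubated with compound 15 min before 400 uM selenite. A first-read NADPH fluorescence drop versus no-compound background flagged substrates.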
IDH1 R132H inh – qHTS for Inhibitors of mutant isocitrate dehydrogenase 1 (IDH1): qHTS; Isocitrate dehydrogenase [NADP] cytoplasmic (Homo sapiens), O75874; IDH1-R132H enzyme, NADPH consumption, diaphorase/resazurin fluorescence; Potency, µM (titrated, usually from 76.6 µM), for inactives: at the highest dose activity change, negative = inhibition, usual class: inhibitors; 390,000 compounds, 0.093% hits; note: % is set by controls: 0 for no effect and ±100 for the full control effect; nearly all actives have a fitted effect of over 65% in size
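IDH1-R132H (0.5 ug/mL) preincubated 30 min with compound, then NADPH (0.016 mM) and alpha-KG (2 mM) added; 80 min at RT, pH 7.5. Remaining NADPH coupled via diaphorase/resazurin to fluorescence (540/590 nm); concentration-response curves normalized to no-enzyme control.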
rTrxR1 inhibitor – qHTS Assay for Inhibitors of Mammalian Selenoprotein Thioredoxin Reductase 1 (TrxR1): qHTS. recombinant rTrxR1, NADPH fluorescence consumption, selenite substrate. Potency, µM (titrated, usually from 114 µM), without a hit: at the highest dose activity change, negative = inhibition, usual class: inhibitors. 390,000 compounds, 1% hits; note: % is set by controls: 0 for no effect and ±100 for the full control effect; nearly all actives have a fitted effect of over 65% in size
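Rat TrxR1 (90 nM in the dispensed reagent) was pre-reduced with 400 uM NADPH for 5 min at room temperature, then incubated with compound for 15 min. After 400 uM selenite was added, NADPH fluorescence (Ex 340/Em 450 nm) was followed for 8 min.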
A549 tox-1 – Nrf2 qHTS screen for inhibitors: counterscreen for cytotoxicity | A549 ARE-Fluc cells, CellTiter-Fluor viability, 18-24 h | Potency, µM (series often up to 46 µM), inactives show top-dose activity change, negative = cytotoxicity, most hits filed as inhibitors | 390,000 compounds, 0.16% hits; note: % is set by controls: 0 for no effect and ±100 for the full control effect
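A549 ARE_Fluc cells in 5% FBS OPTI-MEM were exposed to compounds in concentration-response for 18-24 h at 37 deg C. Viability was read by CellTiter-Fluor fluorescence (Ex 405/Em 525) after 30 min, before the luciferase read.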
Mito fusion yeast – qHTS Assay for Small Molecule Inhibitors of Mitochondrial Division or Activators of Mitochondrial Fusion | S. cerevisiae fusion-defective mutant growth rescue, CellTiterGlo 48 h | Potency, µM (top dose mostly 46.1 µM), without a hit: at the highest dose growth rescue (activation), hits mostly activators | 320,000 compounds, 0.23% hits | AID 485298, 2010; note: % of control where 0% means no effect; nearly all actives have a fitted effect of over 45% in size
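Growth-rescue viability read-out: after 48 h at the non-permissive 37C in glycerol/ethanol YPEG, yeast mitochondrial fusion mutants are measured by CellTiterGlo luminescence; compounds (23 nl pinned per well) restoring growth score as division inhibitors or fusion activators.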
FLuc counter 3 – Nrf2 qHTS screen for inhibitors: Purified Fluc Biochemical Counterscreen for Hit Validation; shares compounds with Nrf2 block; purified firefly luciferase, luminescence inhibition; Potency, µM (series often up to 57.5 µM), for the others: at the top dose activity change, negative = inhibition, actives largely listed as inhibitors; 1,400 compounds, 4% hits; note: % is set by controls: 0 for no effect and ±100 for the full control effect; nearly all actives have a fitted effect of over 65% in size
Target sequence (P08659 whole entry, looked up): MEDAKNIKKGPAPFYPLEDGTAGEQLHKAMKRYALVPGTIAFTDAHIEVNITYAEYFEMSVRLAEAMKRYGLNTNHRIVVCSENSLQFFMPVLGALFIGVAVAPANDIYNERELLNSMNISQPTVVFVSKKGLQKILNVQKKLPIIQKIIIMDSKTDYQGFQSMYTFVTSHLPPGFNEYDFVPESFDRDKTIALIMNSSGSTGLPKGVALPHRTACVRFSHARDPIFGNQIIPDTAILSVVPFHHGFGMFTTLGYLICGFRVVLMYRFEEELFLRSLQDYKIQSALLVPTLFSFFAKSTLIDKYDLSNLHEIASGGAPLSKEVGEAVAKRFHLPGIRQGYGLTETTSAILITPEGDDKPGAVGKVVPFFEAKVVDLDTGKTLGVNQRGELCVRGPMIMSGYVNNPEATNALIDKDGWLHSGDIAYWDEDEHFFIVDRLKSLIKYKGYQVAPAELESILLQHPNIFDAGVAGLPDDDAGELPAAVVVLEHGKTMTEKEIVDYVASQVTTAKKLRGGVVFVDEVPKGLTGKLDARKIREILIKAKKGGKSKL
A549 tox-2 – Nrf2 qHTS screen for inhibitors: A549 ARE-Fluc Cytotoxicity Counterscreen for Hit Validation. shares compounds with Nrf2 block. Potency, µM (titrated, usually from 46.1 µM), for the others: at the highest dose activity change, negative = cytotoxicity, hits mostly inhibitors. A549 ARE-Fluc cells, cytotoxicity counterscreen. 1,400 compounds, 2% hits;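 note: cells exposed to compounds for 18 to 24 hours; % is set by controls: 0 for no effect and ±100 for the full control effect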
ARE-Fluc inh – Nrf2 qHTS screen for inhibitors: Nrf2 A549 ARE-Fluc Confirmation Assay for Hit Validation. A549 ARE-firefly luciferase reporter, luminescence. 1,400 compounds, 74% hits. shares compounds with Nrf2 block. Potency, µM (highest dose often 46.1 µM), inactives show at the highest dose activity change, negative = inhibition, usual class: inhibitors. AID 720524, 2013; note: % is set by controls: 0 for no effect and ±100 for the full control effect; nearly all actives have a fitted effect of over 65% in size
The depositor's hits bear a star; ? = inconclusive; . = no result shown; [ ] = another dose, or the depositor's remark. Shown are actives, neighbours in structure and some others; about 3.1% of the full set was active somewhere. Calls come from the whole dose curve; as a rule, active = well fitted curve in the direction sought with a large enough effect; inconclusive = small, poorly fitted or top-dose-only effect, or another doubt; inactive = no such curve, though single readings can be large; an effect the other way counts as inactive or inconclusive. Potency is the fitted concentration of half-maximal effect.

SMILES	Nrf2 block	TrxR1 substrate	IDH1 R132H inh	rTrxR1 inhibitor	A549 tox-1	Mito fusion yeast	FLuc counter 3	A549 tox-2	ARE-Fluc inh
C=CC(=O)Nc1ccc(Nc2nc(NC3CCC(N(C)C)CC3)nc3c2ncn3C(C)C)cc1 (stereo unspecified)	2.6µM*	3%[57.1 µM]	6%	-10%[57.1 µM]	18µM*	.	5%	8.2µM*	2.6µM*
CC1CC(C)C[N+](=C2C=C(N3CCCC3)CC(C)(C)C2)C1 (stereo unspecified)	5.2µM*	-21%	3%	-17%	?	23%	-3%	-28%	.
O=C(Cn1cc(S(=O)(=O)Cc2cccc(Cl)c2)c2ccccc21)NCc1ccccc1Cl	-28%	-10%	-2%	2%	2%	.	.	.	.
CC1Cn2cc(C(=O)Nc3ccccc3C(F)(F)F)c(=O)c3c(Cl)ccc(c32)O1 (stereo unspecified)	.	-3%[57.1 µM]	-5%	20%[57.1 µM]	12%	-1%	.	.	.
COc1ccc(CCNC(=O)Cc2c(C)c3cc4c(C(C)(C)C)coc4c(C)c3oc2=O)cc1OC	?	-3%	-1%	-6%	-15%	.	.	.	.
CCCCNc1nc(Oc2ccc(OCCC)nn2)nc(N(C)C)n1	?	4%	.	16%	-7%	.	.	.	.
Cc1cc(=O)c2cc(C(=O)Nc3ccc(F)cc3)ccc2[nH]1	?	-4%	-14%	12%	11%	.	.	.	.
CCc1ccc2[nH]c(=O)c(CN(Cc3ccccc3)C(=O)Nc3ccccc3OC)cc2c1	7.3µM*	10%[57.1 µM]	-1%	27%	-23%	8%	0%	-26%	?
COc1ccc(C2=Nn3c([n+](C)c4ccccc43)SC2)cc1	2.1µM*	-4%[57.1 µM]	1%	9%[57.1 µM]	-25%	3%	0%	?	.
O=S(=O)(c1ccc(-c2csc(=Nc3ccc(OC(F)(F)Cl)cc3)n2CCCO)cc1)N1CCCC1	6.5µM*	2%	8%	11%	?	.	-7%	?	7.3µM*
O=c1c2cccc3c2c(nn1CN1CCOCC1)-c1ccccc1-3	3.7µM*	8%	2%	-1%	-13%	-5%	3%	-9%	8.2µM*
CCN(CC)c1ccc(/C=C/c2ccccn2)cc1	.	-30%	.	?	.	.	-13%	9.2µM*	1.6µM*
CC(C)(C)c1ccc(-c2noc(CCC(N)=O)n2)cc1	0.13µM*	-12%	0%	-9%	-7%	4%	3µM*	-2%	0.16µM*
COc1ccc(CCNC(=O)c2ccc(-c3cccc([N+](=O)[O-])c3)o2)cc1OC	?	-9%[57.1 µM]	8%	26%[57.1 µM]	-1%	6%	.	.	.
Cc1ccc(NC(=O)C(Cc2ccccc2)NS(=O)(=O)c2cccc3nsnc23)c(C)c1 (stereo unspecified)	21%	-7%	5%	20%	0%	.	.	.	.
